# Source: PubChem BioAssay (NCATS)
# “And” between values parts separate entries of the source, which are not always exact repeats. Identical values can stand only once. Records with an inconclusive call do not appear. Entries that show only a call come without a potency. Some structures have more than one record in an assay (separate samples or runs), and their calls can disagree. The source made the active and inactive calls. Calls follow the shape of the dose curve; as a rule, active = well fitted curve in the direction sought with a large enough effect; inconclusive = small, poorly fitted or top-dose-only effect, or another doubt; inactive = no such curve, though single readings can be large; an effect the other way counts as inactive or inconclusive.
# Legend:
# [1] = Viability qHTS for spleen associated tyrosine kinase inhibitor (SYKi) drug resistant MV4-11 cells (AID 1963824); also: nearly all actives have a fitted effect of over 35% in size
# Procedure, shortened: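 CellTiter-Glo luminescence, read 10 min after reagent addition, reports viability after a 72 hr compound exposure. Cells are an MV4-11 line made resistant to SYK inhibition, seeded at 500 per well onto compound-containing plates.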
# [2] = Quantitative highthroughput screen to assess conditional lethalithy of NOMO1 cells grown in RPMI1640 with untreated serum (RPMI+s) (AID 1963876); also: nearly all actives have a fitted effect of over 35% in size
# Procedure, shortened: (§1)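 Each medium arm—HPLM with 10% dialyzed FBS, or RPMI1640 with 5 mM glucose and 10% untreated or dialyzed FBS—was screened against an 11-point, 3-fold compound titration for 48 h at 37 °C, with CellTiter-Glo luminescence as endpoint.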
# [3] = Quantitative highthroughput screen to assess conditional lethalithy of NOMO1 cells grown in RPMI1640 with dialyzed fetal bovine serum (RPMI+ds) (AID 1963877); also: nearly all actives have a fitted effect of over 30% in size; as to Viability: series mostly up to about 46 µM
# Procedure, shortened: as §1
# [4] = Quantitative highthroughput screen to assess conditional lethalithy of NOMO1 cells grown in Human Plasma-Like Medium with dialyzed fetal bovine serum (HPLM+ds) (AID 1963878); also: nearly all actives have a fitted effect of over 35% in size
# Procedure, shortened: as §1
# [5] = Quantitative highthroughput screen to assess conditional lethalithy of P12 Ichikawa cells grown in Human Plasma-Like Medium with dialyzed fetal bovine serum (HPLM+ds) (AID 1963879); conditions: Potency: viability; also: nearly all actives have a fitted effect of over 35% in size; as to Viability: series mostly up to about 46 µM
# Procedure, shortened: as §1
# [6] = Quantitative highthroughput screen to assess conditional lethalithy of P12 Ichikawa cells grown in RPMI1640 with dialyzed fetal bovine serum (RPMI+ds) (AID 1963880); conditions: Potency: P12-Ichikawa viability; also: nearly all actives have a fitted effect of over 35% in size
# Procedure, shortened: as §1
# [7] = Quantitative highthroughput screen to assess conditional lethalithy of P12 Ichikawa cells grown in RPMI1640 with untreated serum (RPMI+s) (AID 1963881); conditions: Potency: viability; also: nearly all actives have a fitted effect of over 35% in size; as to Viability: series mostly up to about 46 µM
# Procedure, shortened: as §1
# [8] = Quantitative highthroughput screen to assess conditional lethalithy of SEM cells grown in RPMI1640 with unreated serum (RPMI+s) (AID 1963883); also: nearly all actives have a fitted effect of over 35% in size
# Procedure, shortened: as §1
# [9] = Cellular viability qHTS for adrenocortical cancer (ACC) cell line SW-13 (AID 1963989); conditions: SW-13 ACC cells viability, CellTiter-Glo, 48 h; activity (max response): stronger effect = lower value; also: nearly all actives have a fitted effect of over 65% in size;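 as to activity (max response): cells grown in serum-free medium with ITS supplement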
# Procedure, shortened: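 48 h treatment, SW-13 in ITS/DMEM serum-free; doses up to 46 uM; readout CellTiter-Glo luminescence; curve fit four-parameter logistic.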
# [10] = Cellular viability qHTS for adrenocortical cancer (ACC) cell line NCI-H295R (AID 1963990); also: nearly all actives have a fitted effect of over 60% in size
# Procedure, shortened: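 Compound titrations (up to 46 uM final) are applied to NCI-H295R cultures for 48 h at 37C. Viable cell number is estimated by CellTiter-Glo signal, normalised to DMSO and doxorubicin controls.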
# [11] = Quantitative highthroughput screen to assess conditional lethalithy of SEM cells grown in RPMI1640 with dialyzed fetal bovine serum (RPMI+ds) (AID 1963884); also: nearly all actives have a fitted effect of over 35% in size; as to Viability: series mostly up to about 46 µM
# Procedure, shortened: as §1
# [12] = Quantitative highthroughput screen to assess conditional lethalithy of SEM cells grown in Human Plasma-Like Medium with dialyzed fetal bovine serum (HPLM+ds) (AID 1963882); also: nearly all actives have a fitted effect of over 35% in size; as to Viability: series mostly up to about 46 µM
# Procedure, shortened: as §1
# Potency is read from the fitted curve at half-maximal effect.
Compound,Potency [1],Potency [2],Potency [3],Potency [4],Potency [5],Potency [6],Potency [7],Potency [8],activity (max response) [9],Potency [10],Potency [11],Potency [12],Potency [9]
NC(=O)c1ccc(N(C(N)=O)c2c(F)cccc2F)nc1-c1ccc(F)cc1F,10.3 µM (active) and inactive,inactive,inactive,inactive,inactive,inactive,inactive,inactive,-4.37% (inactive),inactive,,,
NCc1ccc(OCCCc2sc(-c3ccc4c(c3)/C(=N/Nc3nc5ccccc5s3)CCC4)nc2C(=O)O)cc1,9.34 µM (active),5.9 nM (active),16.6 nM (active),inactive,4.7 nM (active),9.3 nM (active),33.1 nM (active),,-8.27% (inactive),inactive,4.7 nM (active),,
Cc1ccc(C)c(OCCCC(C)(C)C(=O)O)c1,inactive and 14.8 µM (active),inactive,inactive,inactive,inactive,inactive,inactive,inactive,2.23% (inactive) and -5.29% (inactive),inactive,inactive,,
Cc1cc(Nc2ncnc3ccc(-c4ccc(CNCCS(C)(=O)=O)o4)cc23)ccc1Oc1ccn2ncnc2c1,11.6 µM (active) and 18.6 µM (active),935 nM (active),1180 nM (active),209 nM (active),,743 nM (active),1180 nM (active),93.5 nM (active),,inactive,,590 nM (active),
N#Cc1c(O)c2c(-c3ccc(-c4ccccc4O)cc3)csc2[nH]c1=O,inactive,inactive,inactive,inactive,inactive,inactive,inactive,inactive,4.91% (inactive),inactive,inactive,inactive,
CC1=C(C(=O)O)N2C(=O)[C@@H](NC(=O)[C@H](N)C3=CCC=CC3)[C@H]2SC1,inactive,inactive,inactive,inactive,inactive,inactive,,inactive,-13.1% (inactive),inactive,inactive,inactive,
CC1(C)Cc2c(-c3ccccc3)c(-c3ccc(Cl)cc3)c(CC(=O)O)n2C1,9.2 µM (active),inactive,inactive,inactive,,inactive,inactive,inactive,,,inactive,inactive,
Cc1ccccc1C(=O)Nc1ccc(C(=O)N2CCCC(O)c3cc(Cl)ccc32)c(C)c1 (centres undefined),20.9 µM (active),inactive,inactive,inactive,inactive,inactive,inactive,inactive,,16400 nM (active),inactive,inactive,
COc1ccc(Cc2ccc(NC(N)=O)cc2)cc1-c1cccc(Cl)c1,18.6 µM (active),inactive,inactive,inactive,inactive,inactive,inactive,inactive,,28200 nM (active),,inactive,
CCOC(=O)N1c2ccc(C(F)(F)F)cc2[C@@H](N(Cc2cc(C(F)(F)F)cc(C(F)(F)F)c2)C(=O)OC)C[C@H]1CC,7.42 µM (active),inactive,inactive,inactive,,inactive,inactive,,4.35% (inactive),inactive,inactive,inactive,
Nc1ccn([C@@H]2C(F)=C(CO)[C@@H](O)[C@H]2O)c(=O)n1,1.03 µM (active),5240 nM (active),2950 nM (active),2630 nM (active),1660 nM (active),6600 nM (active),,,,,1480 nM (active),,
COc1ccc(-c2cc(=O)c3c(O)cc(O)cc3o2)cc1O,10.5 µM (active),inactive,inactive,inactive,inactive,inactive,inactive,,-29.6% (inactive),inactive,,,
COc1cc(C[C@@H](CO)[C@H](CO)Cc2ccc(O)c(OC)c2)ccc1O,inactive,inactive,inactive,inactive,inactive,,inactive,inactive,,inactive,inactive,inactive,
O=C(Nc1ccc(Oc2ccnc3[nH]ccc23)c(F)c1)c1cccn(-c2ccc(F)cc2)c1=O,0.0146 µM (active),inactive,inactive,inactive,inactive,,inactive,,,inactive,,8330 nM (active),
COc1ccc2c(c1OC)C(=O)OC2[C@H]1c2c(cc3c(c2OC)OCO3)CCN1C (some centres undefined),23.5 µM (active),296 nM (active),332 nM (active),148 nM (active),469 nM (active),590 nM (active),418 nM (active),,,25100 nM (active),,235 nM (active),22400 nM (active)
OCCn1cc(-c2cnc3nnn(Cc4ccc5ncccc5c4)c3n2)cn1,20.9 µM (active),inactive,inactive,,,inactive,inactive,,-4.78% (inactive),inactive,,,
